According to the supplement of paper PMC13380429:

Each compound was assayed on Vero E6 infected with SARS-CoV-2 (assay: morphology score (similarity to uninfected cells); higher = more like uninfected cells). Details: 24 h.

Row | Structure (SMILES) | morphology score
1 | COC1(C2=NCCN2)COc2ccccc2O1 (centres undefined) (10 µM) | 0.0681
2 | CN1C[C@H](CNC(=O)OCc2ccccc2)C[C@@H]2c3cccc4c3c(cn4C)C[C@H]21 [metergoline] (10 µM) | 0.164
3 | CC(C)(C)NCC(O)COc1cccc2[nH]c(C#N)cc12 (centres undefined) [cyanopindolol] (10 µM) | -0.0665
4 | Cc1nc(N)sc1-c1ccnc(Nc2ccc(N3CCOCC3)cc2)n1 (0.833333 µM) | 0.443
5 | O=S(=O)(Cc1ccccc1)Nc1ccc(-c2ccc3c(cnn3-c3ccc(F)cc3)c2)c(C(F)(F)F)c1 (10 µM) | 0.22
6 | C[C@@H](CN1CCC(n2c(=O)[nH]c3cc(Cl)ccc32)CC1)NC(=O)c1ccc2ccccc2c1 (10 µM) | 0.46
7 | COc1cc(N2CCN(C(C)=O)CC2)ccc1Nc1ncc(Cl)c(Nc2ccc(N3CCN(C(C)=O)CC3)cc2OC)n1 (10 µM) | 0.0828
8 | CCCN(CCC)CCc1cccc2c1CC(=O)N2 [ropinirole] (10 µM) | -0.139
9 | CC(C)c1cccc2c(-c3ccccc3)cc(-c3ccc(-c4ccc(C(=O)O)cc4)[nH]3)nc12 (10 µM) | 0.104
10 | O=C(O)c1cc(O)c2c(c1)[C@H]([C@H]1c3cc(C(=O)O)cc(O)c3C(=O)c3c(O[C@@H]4O[C@H](CO)[C@@H](O)[C@H](O)[C@H]4O)cccc31)c1cccc(O[C@@H]3O[C@H](CO)[C@@H](O)[C@H](O)[C@H]3O)c1C2=O [sennoside-A] (10 µM) | -0.287
11 | Cn1cc(CCn2cnc(-c3cnn(C)c3)c2-c2ccc(C#N)cc2)cn1 (10 µM) | 0.0344
12 | Cc1ccc(NC2=NCCN2)c(Cl)c1 [tolonidine] (10 µM) | -0.0217
13 | Oc1ccc(-c2c(-c3ccccc3)nn3c(C(F)(F)F)cc(C(F)(F)F)nc23)cc1 (10 µM) | 0.0465
14 | O=C(NOCCO)c1cc(CN2OCCCC2=O)c(F)c(F)c1Nc1ccc(I)cc1F (0.833333 µM) | -0.175
15 | CC1(C)OC2(C)C(O)CC1CC2O (centres undefined) [epomediol] (10 µM) | 0.173
16 | COc1ccc2cc(CCC(C)=O)ccc2c1 [nabumetone] (10 µM) | 0.0377
17 | COc1ccc(/C=C/C(=O)O)cc1 [trans-4-methoxycinnamic-acid] (10 µM) | 0.07
18 | CCOC(=O)/C=C(C)/C=C/C=C(C)/C=C/c1c(C)cc(OC)c(C)c1C [etretinate] (10 µM) | -0.112
19 | Cc1cc(NC(=O)C(c2ccccc2)N2CCCc3ccccc32)no1 (centres undefined) (10 µM) | 0.018
20 | CN(C(=O)CCCOc1ccc2[nH]c(=O)ccc2c1)C1CCCCC1 [cilostamide] (10 µM) | -0.131

Row | Structure (SMILES) | morphology score
21 | O=C(O)c1cccnc1C(=O)O [quinolinic-acid] (10 µM) | 0.107
22 | CN1CCN(c2ccc(-c3cccc(CN4CCOCC4)c3)cc2NC(=O)c2c[nH]c(=O)cc2C(F)(F)F)CC1 (10 µM) | 0.0309
23 | COc1ccccc1OCCNCC(O)COc1cccc2[nH]c3ccccc3c12 (centres undefined) [carvedilol] (10 µM) | 0.134
24 | COCCCOc1ccnc(C[S+]([O-])c2nc3ccccc3[nH]2)c1C (centres undefined) [rabeprazole] (10 µM) | 0.00912
25 | CC1(C)C(=O)NC2=C1C(=O)C(=O)c1ccccc12 (0.833333 µM) | -0.0548
26 | Cc1ccc(-c2csc3ncnc(SCCC(=O)O)c23)cc1 (10 µM) | 0.15
27 | NC(=O)c1cnc2[nH]ccc2c1N[C@@H]1[C@@H]2CC3C[C@H]1C[C@@](O)(C3)C2 (10 µM) | 0.174
28 | COc1cc(NC(=O)Nc2cccc(CNC(=O)O[C@H]3CCOC3)c2)ccc1-c1cnco1 [merimepodib] (10 µM) | 0.447
29 | O=C([O-])c1ccccn1.O=C([O-])c1ccccn1.O=C([O-])c1ccccn1.[Cr+3] [chromium-picolinate] (10 µM) | -0.0147
30 | CC(=O)Oc1ccccc1C(=O)Oc1cccc(CO[N+](=O)[O-])c1 (10 µM) | 0.178
31 | OC[C@H]1O[C@@H](O[C@@H]2[C@H](O)[C@@H](O)[C@H](O[C@H]3[C@H](O)[C@@H](O)C(O)O[C@@H]3CO)O[C@@H]2CO)[C@H](O)[C@@H](O)[C@H]1O (some centres undefined) [4-galactosyllactose] (10 µM) | -0.0673
32 | NC(=O)c1ccc(-c2nc(-c3ccccn3)c(-c3ccc4c(c3)OCO4)[nH]2)cc1 (10 µM) | -0.124
33 | CC1(C)[C@H]2CC[C@]1(C)[C@@H](O)[C@H]2O [cis-exo-camphanediol-2,3] (10 µM) | 0.0601
34 | O=C1COc2c(CCNCCN(C(=O)CCNCCc3ccc(Cl)c(Cl)c3)C3CCCCC3)ccc(O)c2N1 (10 µM) | -0.232
35 | CCCCC(F)(F)[C@@]1(O)CC[C@H]2[C@@H](CC(=O)[C@@H]2CCCCCCC(=O)O)O1 [lubiprostone] (10 µM) | 0.0116
36 | CC1(C)[C@@H](O)CC[C@]2(C)[C@H]3C(=O)C=C4[C@@H]5C[C@@](C)(C(=O)O)CC[C@]5(C)CC[C@@]4(C)[C@]3(C)CC[C@@H]12 [enoxolone] (10 µM) | 0.00688
37 | CCc1nc(C)ccc1O [emoxipin] (10 µM) | 0.143
38 | O=C(O)c1ccc2[nH]cc(CCCCN3CC=C(c4ccccc4)CC3)c2c1 [carmoxirole] (10 µM) | 0.0618
39 | C=C1/C(=C\C=C2/CCC[C@]3(C)[C@@H]([C@H](C)OCCC(C)(C)O)CC[C@@H]23)C[C@@H](O)C[C@@H]1O [maxacalcitol] (10 µM) | -0.0664
